Results filed as inconclusive are left out. Calls of active or inactive are those of the source. How the source made its calls: active means hit-call score of the fitted dose curve at least 0.9, where 1 is the maximum; inconclusive means response in the unintended direction; inactive means score below 0.9.
These compounds were tested on organic anion transporter (SLCO1B1), SLCO1B1 (gene 10599) (assay: CLD_SLCO1B1_6hr: CellzDirect (CLD) Gene Expression Assay for organic anion transporter (SLCO1B1) at 6 hours (AID 2283668)).
Protocol: CLD_6hr is a cell-based, multiplexed-readout assay that uses hepatocyte, a human liver primary cell, with measurements taken at 6 hours after chemical dosing in a 96-well plate.CLD_SLCO1B1_6hr is one of 16 assay component(s) measured or calculated from the CLD_6hr assay. It is designed to make measurements of mRNA induction, a form of inducible reporter, as detected with chemiluminescence signals by Quantitative Nuclease Protection Assay (qNPA) technology.Data from the assay component CLD_SLCO1B1_6hr was analyzed at the endpoint, CLD_SLCO1B1_6hr, in the positive analysis fitting direction relative to DMSO as the negative control and baseline of activity. Using a type of inducible reporter, gain-of-signal activity can be used to understand changes in the reporter gene as they relate to the gene SLCO1B1. Furthermore, this assay endpoint can be referred to as a primary readout. To generalize the intended target to other relatable targets, this assay endpoint is annotated to the transporter intended target family, where subfamily is organic anion transporter.
Human hepatocyte cultures were treated daily for two consecutive days with fresh dosing solutions containing appropriate concentrations of the 320 ToxCast chemicals (chemical identities were blinded to CellzDirect and other ToxCast collaborators), vehicle control (0.2% DMSO), and positive control inducers as summarized in Table 1. Due to the large number of treatment groups and chemicals examined, the ToxCast chemicals were divided into two groups (spanning two independent cultures of hepatocytes from separate donor preparations (Hu778: ToxCast plates 1 and 2; Hu776: ToxCast plates 3 and 4). Each preparation of human hepatocyte cultures was treated with respective vehicle control, medium only control, set of six positive controls/reference chemicals for the five hepatic receptor pathways, and a subset of eight of the ToxCast chemicals (indoxacarb, pyrithiobac-sodium, norflurazon, cyhalofop-butyl, methomyl, thiram, acetochlor, and propiconazole). These replicate data, coupled with internal replicates designed within the blinded ToxCast chemical library, provided additional data to evaluate interindividual differences between hepatocyte preparations and their potential impact on chemical profiles.Cell morphology and integrity were evaluated using phase-contrast microscopy as an indicator of hepatocyte cell health (Tyson & Green, 1987). Cultures for each treatment group (i.e., media, vehicle [0.2% DMSO], positive control inducers [multiple concentrations], and the ToxCast chemicals [multiple concentrations]) were observed and cell morphology was assessed relative to vehicle control cultures at each harvest time point (0, 6, 24, or 48 h). […] Images were evaluated at the conclusion of the study to assess changes in cell integrity and account for the effects of chemical exposure on uncharacteristic changes in concentration-dependent gene expression profiles. The results from these determinations of apparent cytotoxicity were annotated (yes/no) alongside the corresponding qNPA data for reference.At the conclusion of each treatment period, hepatocyte cultures (96-well) were washed with 1 volume of HBSS, lysed by addition of 25 ul ArrayPlate lysis buffer (HTG, Tucson, AZ), and 70 ul/well of Denaturation Oil, denatured by incubation at 95C for 10 min, and frozen at approximately -70C until analysis by nuclease protection assay (qNPA) (Roberts et al., 2007). For qNPA analysis, cell lysates were thawed at 50C for approximately 30 min, qNPA probes were added, and samples were incubated at 95C for 10 min to begin the detection process by denaturing the target RNA, dissociating the duplexes and secondary structure hybridization. At the conclusion of the hybridization period, S1 nuclease reagent was added to each sample to digest all nonprotected nucleotides at 50C for 60-90 min. […]

Row | SMILES | outcome
1 | O=P(O)(O)CCCl | inactive
2 | C=CCOC(=O)C(C)(C)OC(=O)c1cc(-n2c(=O)cc(C(F)(F)F)n(C)c2=O)ccc1Cl | inactive
3 | CCCN(CC)CC1COC2(CCC(C(C)(C)C)CC2)O1 (stereo not drawn) | inactive
4 | N#Cc1c(Cl)cccc1Cl | inactive
5 | Nc1c(Cl)c(F)nc(OCC(=O)O)c1Cl | inactive
6 | COCC(=O)N(c1c(C)cccc1C)C(C)C(=O)OC (stereo not drawn) | inactive
7 | CCCCC(C#N)(Cn1cncn1)c1ccc(Cl)cc1 (stereo not drawn) | inactive
8 | COc1cc(OC)nc(NC(=O)NS(=O)(=O)c2ncccc2OCC(F)(F)F)n1 | inactive
9 | COCC(C)N(C(=O)CCl)c1c(C)csc1C (stereo not drawn) | inactive
10 | CN=C=S | inactive
11 | CCOC(=O)C(C)OC(=O)c1cc(Oc2ccc(C(F)(F)F)cc2Cl)ccc1[N+](=O)[O-] (stereo not drawn) | inactive
12 | CSC(=O)c1c(C(F)F)nc(C(F)(F)F)c(C(=O)SC)c1CC(C)C | inactive
13 | CO/N=C(/C1=NOCCO1)c1ccccc1Oc1ncnc(Oc2ccccc2Cl)c1F | inactive
14 | CCN(CC)c1nc(C)cc(OP(=S)(OC)OC)n1 | inactive
15 | OC(c1ccc(Cl)cc1)(c1ccc(Cl)cc1)C(Cl)(Cl)Cl | inactive
16 | COCc1cnc(C2=NC(C)(C(C)C)C(=O)N2)c(C(=O)O)c1 (stereo not drawn) | inactive
17 | CCCCC(O)(Cn1cncn1)c1ccc(Cl)cc1Cl (stereo not drawn) | inactive

Row | SMILES | outcome
18 | O=c1n(Cl)c(=O)n(Cl)c(=O)n1Cl | inactive
19 | CCCC(=NOCC)C1=C(O)CC(CC(C)SCC)CC1=O (stereo not drawn) | inactive
20 | COP(=O)(OC)O/C(C)=C/C(=O)N(C)C | inactive
21 | CC1(C)CCC(=Cc2ccc(Cl)cc2)C1(O)Cn1cncn1 (stereo not drawn) | inactive
22 | Clc1cccc(C(Cl)(Cl)Cl)n1 | inactive
23 | CCCCOCN(C(=O)CCl)c1c(CC)cccc1CC | inactive
24 | CC(C)N1C(=O)c2ccccc2NS1(=O)=O | inactive
25 | CCNC(=O)NC(=O)C(C#N)=NOC | inactive
26 | Cc1ccc(N=CN(C)C=Nc2ccc(C)cc2C)c(C)c1 | inactive
27 | Clc1nc(Cl)nc(Nc2ccccc2Cl)n1 | inactive
28 | CCOP(=O)(OCC)Oc1nc(Cl)c(Cl)cc1Cl | inactive
29 | CC1(C)C(C=C(Cl)Cl)C1C(=O)OC(C#N)c1cccc(Oc2ccccc2)c1 (stereo not drawn) | inactive
30 | CCOc1nc(F)cc2nc(S(=O)(=O)Nc3c(Cl)cccc3Cl)nn12 | inactive
31 | COC(=O)c1c(C(F)F)nc(C(F)(F)F)c(C2=NCCS2)c1CC(C)C | inactive
32 | CS(=O)(=O)c1cc(C(F)(F)F)ccc1C(=O)c1cnoc1C1CC1 | inactive
33 | CC(C)C1(C)N=C(c2ncccc2C(=O)O)NC1=O (stereo not drawn) | inactive
